Test [1] is described as follows: NCI Yeast Anticancer Drug Screen. Data for the rad50 strain (AID 155).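 Further: 0% = growth of vehicle-only cultures of the same strain.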 As to conditions: S. cerevisiae rad50 strain growth inhibition, stronger effect = higher value. The method in brief: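 Readout: growth inhibition relative to vehicle-treated cultures. Compound exposure was carried out in a genetically defined yeast strain deficient in DNA damage repair.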
Test [2] can be described thus: NCI Yeast Anticancer Drug Screen. Data for the mec2-1 strain (AID 157). As to conditions: S. cerevisiae mec2-1 strain, stronger effect = higher value. The method in brief: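 Each compound was tested on mec2-1 yeast, a strain altered in DNA damage repair or cell cycle control. Growth inhibition is reported relative to vehicle.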
Test [3] can be described thus: NCI Yeast Anticancer Drug Screen. Data for the sgs1 mgt1 strain (AID 161).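 Further: 0% = growth of cultures given vehicle only.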 The following applies: S. cerevisiae sgs1 mgt1 strain, stronger effect = higher value. Summed up:
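Genetically altered yeast, compound exposure, growth inhibition relative to vehicle.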

The nature of test [4]: NCI Yeast Anticancer Drug Screen. Data for the cln2 rad14 strain (AID 165).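 Further: 0% = growth equal to vehicle treated cultures.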 The following applies: S. cerevisiae cln2 rad14 strain, stronger effect = higher value. The method in brief: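 Test compounds were added to cln2 rad14 yeast cultures; inhibition of growth was then determined by comparison with vehicle treatment.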
Test [5] can be described thus: NCI Yeast Anticancer Drug Screen. Data for the bub3 strain (AID 167). As to conditions: S. cerevisiae bub3 mutant strain, stronger effect = higher value. Summed up: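 Readout: yeast growth inhibition, expressed relative to vehicle-only wells. The test organism is a mutant strain from a panel with lesions in DNA repair or checkpoint genes.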
A short description of test [6]: NCI Yeast Anticancer Drug Screen. Data for the mlh1 rad18 strain (AID 175). The following applies: S. cerevisiae mlh1 rad18 strain growth inhibition, stronger effect = higher value. The method in brief:
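Inhibition values reflect reduced growth of mutant yeast versus vehicle-treated controls following compound exposure; the mutations affect DNA damage repair.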

[7] abbreviates: at 5.0 µM (retest, dose inferred, filed as 0.5).
The mark [8] stands for this setting: at 50.0 µM (retest, dose inferred, filed as 5.0).

About 79,000 compounds went through this panel and 15% of them were active in at least one assay; those are over-represented in the sample as a whole. A number with no mark means an inactive call. The source made the active and inactive calls. No stated cut-off is given here; in the data, active means growth inhibition above about 70%; inactive means the rest.

This note sets out measurements from PubChem BioAssay (NCI).

As to `O/N=C(/C[N+]12CN3CN(CN(C3)C1)C2)c1ccc(I)cc1`, the growth inhibition in test [1] (setting [7]) is 0%; in test [1] (setting [8]) it was 20%; in test [1] (at 50.0 µM) it was 91.6% (active); in test [2] (setting [7]), -4%; in test [2] (setting [8]) it was 40%; in test [2] (at 50.0 µM), 84% (active). For the same compound, the growth inhibition in test [3] (setting [7]) is -4%; in test [3] (setting [8]) it was 55%; in test [3] (at 50.0 µM) it was 96.2% (active); in test [4] (setting [7]), -1%; in test [4] (setting [8]), 23%; in test [4] (at 50.0 µM) it was 91.7% (active). In addition, the growth inhibition in test [5] (setting [7]) is 1%; in test [5] (setting [8]) it was 12%; in test [5] (at 50.0 µM) it was 77.6% (active); in test [6] (setting [7]) it was 12%; in test [6] (setting [8]) it was 57%; in test [6] (at 50.0 µM), 92% (active).

With `O=C1CCC(Cc2ccccc2Br)C(=O)N1` (configuration not stated), the growth inhibition in test [1] (setting [7]) is -5%; in test [1] (setting [8]), 10%; in test [1] (at 50.0 µM) it was -10.8%; in test [2] (setting [7]) it was -1%; in test [2] (setting [8]) it was 6%; in test [2] (at 50.0 µM), 36%. In addition, the growth inhibition was 11% in test [3] (setting [7]); 92% (active) in test [3] (setting [8]); 97.2% (active) in test [3] (at 50.0 µM); -4% in test [4] (setting [7]); 8% in test [4] (setting [8]); -39.2% in test [4] (at 50.0 µM). Further, the growth inhibition in test [5] (setting [7]) was -4%; in test [5] (setting [8]), 6%; in test [5] (at 50.0 µM), -45.5%; in test [6] (setting [7]), -7%; in test [6] (setting [8]), 6%; in test [6] (at 50.0 µM) it was 6.35%.

On to `CC(=O)/C(=C\c1cccs1)C(=O)CCN(C)C`, for which the growth inhibition in test [1] (setting [7]) was 11%; in test [1] (setting [8]), 25%; in test [1] (at 50.0 µM), 9.05%; in test [2] (setting [7]) it was 15%; in test [2] (setting [8]), 28%; in test [2] (at 50.0 µM), 17.2%. Moreover, the growth inhibition in test [3] (setting [7]) was 10%; in test [3] (setting [8]), 29%; in test [3] (at 50.0 µM) it was 34%; in test [4] (setting [7]), 20%; in test [4] (setting [8]), 27%; in test [4] (at 50.0 µM), 19.5%. Besides, the growth inhibition in test [5] (setting [7]) is 4%; in test [5] (setting [8]) it was 23%; in test [5] (at 50.0 µM) it was -2.2%; in test [6] (setting [7]), 22%; in test [6] (setting [8]), 30%; in test [6] (at 50.0 µM), 50.1%.

As to `CCC(CC=C(C)C)(CC=C(C)C)c1ccncc1` (tested in a mixture with another compound), the growth inhibition in test [1] (setting [7]) is -7%; in test [1] (setting [8]), 84% (active); in test [1] (at 50.0 µM) it was 97.8% (active); in test [2] (setting [7]), -8%; in test [2] (setting [8]) it was 76% (active); in test [2] (at 50.0 µM) it was 99% (active). In addition, the growth inhibition in test [3] (setting [7]) is 1%; in test [3] (setting [8]), 80% (active); in test [3] (at 50.0 µM), 98.9% (active); in test [4] (setting [7]), -5%; in test [4] (setting [8]), 50%; in test [4] (at 50.0 µM) it was 70.5% (active). The growth inhibition in test [5] (setting [7]) was 1%; in test [5] (setting [8]), 76% (active); in test [5] (at 50.0 µM) it was 93.2% (active); in test [6] (setting [7]), -4%; in test [6] (setting [8]), 74% (active); in test [6] (at 50.0 µM), 96.2% (active).

Turning to `COc1ccc(/C(=C/CN2CCC3CCC(C3)C2)c2ccccc2)cc1` (configuration not stated), the growth inhibition in test [1] (setting [7]) was -3%; in test [1] (setting [8]), -17%; in test [1] (at 50.0 µM), 40.9%; in test [2] (setting [7]), 5%; in test [2] (setting [8]) it was -11%; in test [2] (at 50.0 µM), 14.6%. The growth inhibition in test [3] (setting [7]) is -31%; in test [3] (setting [8]) it was -27%; in test [3] (at 50.0 µM) it was 50.8%; in test [4] (setting [7]), -6%; in test [4] (setting [8]), -19%; in test [4] (at 50.0 µM), 12.9%. Further, the growth inhibition in test [5] (setting [7]) is -3%; in test [5] (setting [8]), 11%; in test [5] (at 50.0 µM), 17.6%; in test [6] (setting [7]) it was -13%; in test [6] (setting [8]), -34%; in test [6] (at 50.0 µM), 12.7%.

Take `c1ccc(-c2n[nH]c3c4ccccc4c4ccccc4c23)cc1`: the growth inhibition was 19% in test [1] (setting [7]); 92% (active) in test [1] (setting [8]); 93.8% (active) in test [1] (at 50.0 µM); 16% in test [2] (setting [7]); 98% (active) in test [2] (setting [8]); 95% (active) in test [2] (at 50.0 µM). Further, the growth inhibition in test [3] (setting [7]) was 34%; in test [3] (setting [8]) it was 97% (active); in test [3] (at 50.0 µM) it was 94.2% (active); in test [4] (setting [7]) it was 5%; in test [4] (setting [8]) it was 94% (active); in test [4] (at 50.0 µM), 93.4% (active). Moreover, the growth inhibition in test [5] (setting [7]) is 13%; in test [5] (setting [8]), 95% (active); in test [5] (at 50.0 µM), 95% (active); in test [6] (setting [7]) it was 62%; in test [6] (setting [8]), 96% (active); in test [6] (at 50.0 µM), 95% (active).

With `O=[N+]([O-])c1ccc(NNS(=O)(=O)c2ccccc2)c([N+](=O)[O-])c1`, the growth inhibition in test [1] (setting [7]) is 3%; in test [1] (setting [8]), -7%; in test [1] (at 50.0 µM), 5.85%; in test [2] (setting [7]) it was -13%; in test [2] (setting [8]), -4%; in test [2] (at 50.0 µM), 16.3%. Also, the growth inhibition is -3% in test [3] (setting [7]); 13% in test [3] (setting [8]); 10.3% in test [3] (at 50.0 µM); -33% in test [4] (setting [7]); -17% in test [4] (setting [8]); -18.2% in test [4] (at 50.0 µM). For the same compound, the growth inhibition in test [5] (setting [7]) was 4%; in test [5] (setting [8]) it was 13%; in test [5] (at 50.0 µM), -2%; in test [6] (setting [7]), 0%; in test [6] (setting [8]) it was 16%; in test [6] (at 50.0 µM), 13.8%.

With `NC(=S)NNCCC(=O)Nc1ccccc1C(F)(F)F`, the growth inhibition in test [1] (setting [7]) is 2%; in test [1] (setting [8]), 3%; in test [1] (at 50.0 µM) it was -9.75%; in test [2] (setting [7]) it was -2%; in test [2] (setting [8]), 2%; in test [2] (at 50.0 µM), 12.2%. Further, the growth inhibition in test [3] (setting [7]) was 3%; in test [3] (setting [8]), 4%; in test [3] (at 50.0 µM), -1.9%; in test [4] (setting [7]), -3%; in test [4] (setting [8]), 7%; in test [4] (at 50.0 µM), 6.15%. The growth inhibition in test [5] (setting [7]) is 0%; in test [5] (setting [8]) it was 1%; in test [5] (at 50.0 µM), 65.8%; in test [6] (setting [7]) it was -2%; in test [6] (setting [8]) it was 7%; in test [6] (at 50.0 µM) it was 2.75%.

As for `COc1ccc(C(c2ccc(C(C)C)cc(OC)c2=O)c2ccc(C(C)C)cc(OC)c2=O)cc1`, the growth inhibition in test [1] (setting [7]) was 7%; in test [1] (setting [8]) it was 54%; in test [1] (at 50.0 µM), 22.4%; in test [2] (setting [7]), -1%; in test [2] (setting [8]) it was 39%; in test [2] (at 50.0 µM), 42.2%. For the same compound, the growth inhibition is 6% in test [3] (setting [7]); 61% in test [3] (setting [8]); 13.2% in test [3] (at 50.0 µM); -2% in test [4] (setting [7]); 37% in test [4] (setting [8]); 10.2% in test [4] (at 50.0 µM). For the same compound, the growth inhibition was 0% in test [5] (setting [7]); 16% in test [5] (setting [8]); 9% in test [5] (at 50.0 µM); -4% in test [6] (setting [7]); 41% in test [6] (setting [8]); 29.2% in test [6] (at 50.0 µM).
